Sfp inh: qHTS Assay for Inhibitors of Bacillus subtilis Sfp phosphopantetheinyl transferase (PPTase); Potency, µM, usual class: inhibitors; 3.5% of 310,000 active; Biochemical Sfp PPTase activity, qHTS; 4'-phosphopantetheinyl transferase ffp (Bacillus subtilis), Q9F4F7;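 further: the enzyme is Sfp with the accession as filed and its product quenches rhodamine fluorescence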
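Compounds were incubated with enzyme (final 15 nM) for 15 min at room temperature before substrate addition started the reaction. Fluorescence at 525 nm excitation, 598 nm emission was recorded immediately and after 30 minutes.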
JMJD2A Tudor: qHTS Assay for Inhibitors of JMJD2A-Tudor Domain | AlphaScreen JMJD2A-Tudor / H3K4me3 peptide binding | Potency, µM (series often up to 114 µM), hits mostly inhibitors | 4.4% of 390,000 active | AID 504339, 2011; further: nearly all actives have a fitted effect of over 50% in size
HP1b chromo inh: HTS for Inhibitors of HP1-beta Chromodomain Interactions with Methylated Histone Tails; Chromobox protein homolog 1 (Homo sapiens), P83916; AlphaScreen HP1-beta / biotin-H3K9me3 peptide binding; Potency, µM (series often up to 114 µM), actives largely listed as inhibitors; 0.56% of 390,000 active; further: nearly all actives have a fitted effect of over 70% in size
Target sequence (P83916 whole entry, looked up): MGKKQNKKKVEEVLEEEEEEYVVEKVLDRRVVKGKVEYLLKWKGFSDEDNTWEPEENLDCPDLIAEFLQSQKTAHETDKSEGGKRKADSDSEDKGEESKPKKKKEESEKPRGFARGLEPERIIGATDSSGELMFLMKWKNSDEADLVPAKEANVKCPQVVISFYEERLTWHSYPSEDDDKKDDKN
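HP1-beta protein (50 nM final) preincubated 30 min at room temperature with biotinylated H3(1-18)K9me3 peptide (50 nM) in PBS pH 7.4, 0.01% Tween-20, then compound added for 30 min. AlphaScreen streptavidin donor/nickel chelate acceptor beads (10 ug/mL final), 30 min dark, luminescence read.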
TDP1 block: qHTS Assay for Inhibitors of Tyrosyl-DNA Phosphodiesterase (TDP1); Potency, µM (highest dose often 130 µM), hits mostly inhibitors; Tyrosyl-DNA phosphodiesterase 1 (Homo sapiens), Q9NUW8; recombinant TDP1, AlphaScreen DNA substrate cleavage; 0.28% of 350,000 active; AID 485290, 2010; further: nearly all actives have a fitted effect of over 40% in size
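Here, a 5' biotin and 3' phosphotyrosine-FITC DNA oligonucleotide reports Tdp1 activity: intact substrate bridges AlphaScreen beads, while cleavage leaves a 3' phosphate and drops signal. All incubations at room temperature.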
G9a inh: qHTS Assay for Inhibitors of Histone Lysine Methyltransferase G9a; Histone-lysine N-methyltransferase EHMT2 (Homo sapiens), Q96KQ7; G9a H3K9 monomethylation, AlphaScreen, 2 h; Potency, µM (top dose mostly 102 µM), hits mostly inhibitors; 8.8% of 350,000 active; AID 504332, 2011; further: nearly all actives have a fitted effect of over 75% in size
Target sequence (Q96KQ7 913-1193 limits assumed): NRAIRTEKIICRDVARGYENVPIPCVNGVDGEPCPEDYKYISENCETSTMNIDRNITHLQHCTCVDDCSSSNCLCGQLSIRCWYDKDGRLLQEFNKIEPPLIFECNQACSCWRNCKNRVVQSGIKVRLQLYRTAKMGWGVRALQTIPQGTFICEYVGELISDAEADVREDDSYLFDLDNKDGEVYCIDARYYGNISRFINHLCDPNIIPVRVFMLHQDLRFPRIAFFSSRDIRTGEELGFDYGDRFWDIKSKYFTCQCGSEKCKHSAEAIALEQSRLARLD
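G9a (20 nM) preincubated 15 min RT with compounds, then 500 nM biotinylated H3K9 peptide and 20 uM SAM added; 2 h RT reaction. Monomethyl-H3K9 product detected by AlphaScreen with anti-H3K9me1 antibody, streptavidin donor and anti-rabbit IgG acceptor beads.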
BAZ2B inh: qHTS Assay for Inhibitors of BAZ2B; Bromodomain adjacent to zinc finger domain protein 2B (Homo sapiens), Q9UIF8; AlphaScreen BAZ2B-H3K14Ac peptide displacement; Potency, µM (top dose mostly 114 µM), hits mostly inhibitors; 4.4% of 360,000 active; AID 504333, 2011; further: nearly all actives have a fitted effect of over 60% in size
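In this displacement format the biotinylated H3(5-23) peptide acetylated at Lys14 serves as ligand at 50 nM, with BAZ2B at 50 nM in PBS pH 7.4 containing 0.01% Tween-20. Donor and acceptor beads are 10 ug/mL final.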
Numbers stand for hits; [ ] = dose if it differs, or a comment. A selection: hits, their analogues and other compounds. The true share with any hit is near 12%. The call rests on the fitted dose curve; in most records, active means well fitted curve in the direction sought with a large enough effect; inconclusive means small, poorly fitted or top-dose-only effect, or another doubt; inactive means no such curve, though single readings can be large; an effect the other way counts as inactive or inconclusive.

`CCn1c(SCC(=O)Nc2cccc(NC(C)=O)c2)nnc1-c1ccco1` gave Sfp inh inactive, JMJD2A Tudor inactive, HP1b chromo inh inactive, TDP1 block inactive, G9a inh inactive and BAZ2B inh inactive.
COc1cc(OC)c(OC)cc1CN1CCc2ccccc2C1 was read as Sfp inh inactive, JMJD2A Tudor 56µM, HP1b chromo inh inconclusive, TDP1 block inactive, G9a inh 13µM and BAZ2B inh inconclusive.
Screening C/C(=N\Nc1ncc(Cl)cc1Cl)c1ccccn1 returned Sfp inh inactive, JMJD2A Tudor inconclusive, HP1b chromo inh inactive, TDP1 block inactive, G9a inh 45µM and BAZ2B inh 22µM.
`CCOC(=O)c1c(C2COc3ccccc3O2)csc1NC(=O)c1ccco1` (stereo not given) gave Sfp inh inconclusive, JMJD2A Tudor 31.6µM, HP1b chromo inh 17.8µM, TDP1 block inactive, G9a inh 1.58µM and BAZ2B inh inconclusive.
OCC[C@@H]1C[C@@H](O)[C@H](O)[C@]2(Cc3ccccc3CO2)O1 was read as Sfp inh inactive, JMJD2A Tudor inactive, HP1b chromo inh inactive, G9a inh inactive and BAZ2B inh inactive.
`CNCc1cn2cc(Cl)ccc2n1` gave Sfp inh inactive, JMJD2A Tudor inactive, HP1b chromo inh inactive, TDP1 block inactive, G9a inh inactive and BAZ2B inh inactive.
`COc1ccc(F)cc1S(=O)(=O)N1CCN(C(=O)c2ccco2)CC1` gave Sfp inh inactive, JMJD2A Tudor inactive, HP1b chromo inh inactive and BAZ2B inh inactive.
CCN(CC)S(=O)(=O)c1ccc(Cl)c(C(=O)OC2CC(C)OC2=O)c1 (stereo not given) was read as Sfp inh inactive, JMJD2A Tudor inactive, HP1b chromo inh inactive, TDP1 block inactive, G9a inh inactive and BAZ2B inh inactive.
For O=C(O)Cn1cc(/C=c2/sc3nc4ccccc4n3c2=O)c2ccccc21 the results were Sfp inh inactive, JMJD2A Tudor 56µM, HP1b chromo inh inconclusive, TDP1 block inconclusive, G9a inh 50µM and BAZ2B inh inconclusive.
O=C(NNS(=O)(=O)c1ccc2ccccc2c1)c1cccnc1 was read as Sfp inh inactive, JMJD2A Tudor 7.9µM, HP1b chromo inh inactive, TDP1 block inactive, G9a inh inactive and BAZ2B inh inactive.
Cn1c(=O)[nH]c(=O)c2c1nc(SCCC(=O)O)n2Cc1cccc(Br)c1 was read as Sfp inh inactive, JMJD2A Tudor inactive, HP1b chromo inh inactive, TDP1 block inactive, G9a inh 35.5µM and BAZ2B inh inactive.
`CNc1ncc(C(=O)c2ccc(-c3ccccc3)cc2)s1` gave Sfp inh inactive, JMJD2A Tudor inactive, HP1b chromo inh inactive, TDP1 block inactive, G9a inh inactive and BAZ2B inh inactive.
`COc1ccc(Nc2nc(NCCN3CCOCC3)nc(Nc3ccc(OC)cc3)n2)cc1` gave Sfp inh inactive, JMJD2A Tudor inconclusive, HP1b chromo inh inactive, G9a inh inconclusive and BAZ2B inh 45µM.
Screening COc1ccc(N2CCN(C(=O)CCCN3C(=O)c4cccc5cccc(c45)C3=O)CC2)cc1 returned Sfp inh inactive, JMJD2A Tudor inconclusive, HP1b chromo inh inactive, TDP1 block inactive and BAZ2B inh 40µM.
Screening CC1CCCN(CCCN2C(=O)C3C(C(=O)Nc4ccc(Cl)cc4)C4C=CC3(O4)C2C(=O)NC2CCCCC2)C1 (stereo not given) returned Sfp inh inactive, JMJD2A Tudor inactive, HP1b chromo inh inactive, TDP1 block inactive, G9a inh 45µM and BAZ2B inh inactive.
Screening O=C(NNC(=O)c1cc(-c2ccco2)nc2ccccc12)c1ccccc1 returned Sfp inh 20µM, JMJD2A Tudor inactive, HP1b chromo inh inactive, TDP1 block inactive and BAZ2B inh inactive.
For Cc1nn(CCC(=O)NNC(=S)Nc2ccccc2)c(C)c1Br the results were Sfp inh inactive, JMJD2A Tudor inactive, HP1b chromo inh inactive, TDP1 block inactive, G9a inh 12.6µM and BAZ2B inh inactive.
CN1C(=O)/C(=C\c2ccccc2OCc2ccccc2)SC1=S was read as Sfp inh inactive, JMJD2A Tudor inactive, HP1b chromo inh inactive, G9a inh inactive and BAZ2B inh inactive.
For CCOCCCNC1=C(Cl)C(=O)c2ccccc2C1=O the results were Sfp inh 45µM, JMJD2A Tudor 13µM, HP1b chromo inh 18µM, TDP1 block inactive and BAZ2B inh 40µM.
`O=c1[nH]c2c(oc3ccccc32)c(=O)n1Cc1ccccc1` gave Sfp inh inactive, JMJD2A Tudor inactive, HP1b chromo inh inactive, G9a inh inactive and BAZ2B inh inactive.
O=[N+]([O-])c1cccc2nc3ccccc3c(NCCCn3ccnc3[N+](=O)[O-])c12 was read as JMJD2A Tudor inactive and HP1b chromo inh inactive.
Screening O=C(CSc1nnc(Nc2ccccc2F)s1)c1cc2ccccc2o1 returned Sfp inh inactive, JMJD2A Tudor inactive, HP1b chromo inh inconclusive, TDP1 block inactive, G9a inh 7.9µM and BAZ2B inh inactive.
O=C(CONS(=O)(=O)c1ccc(Cl)cc1)NCCNc1ncc(C(F)(F)F)cc1Cl was read as Sfp inh inactive, JMJD2A Tudor inactive, HP1b chromo inh inactive, TDP1 block inactive, G9a inh 56.2µM and BAZ2B inh inactive.
`C=CCNC(=O)C1CC1(c1cccc(C)c1)c1cccc(C)c1` (stereo not given) gave JMJD2A Tudor inactive and HP1b chromo inh inactive.
Screening Nc1nc(Nc2ccc(Cl)cc2)nc2ccccc12 returned Sfp inh inconclusive, JMJD2A Tudor inactive, HP1b chromo inh inactive, TDP1 block inactive, G9a inh inactive[12.7 µM] and BAZ2B inh inactive.
For CC(C)CN(C(=O)CCC(=O)OCC(=O)NCCc1ccccc1)c1c(N)n(CC(C)C)c(=O)[nH]c1=O the results were Sfp inh inactive, JMJD2A Tudor inactive, HP1b chromo inh inactive, TDP1 block inactive, G9a inh inactive and BAZ2B inh inactive.
For O=c1c2ccccc2ncn1Cc1cccc2ccccc12 the results were Sfp inh inactive, JMJD2A Tudor inactive, HP1b chromo inh inactive, TDP1 block inactive and BAZ2B inh inactive.

Screening data deposited in PubChem BioAssay by National Center for Advancing Translational Sciences (NCATS).
